Compound activity deposited in PubChem BioAssay by National Center for Advancing Translational Sciences (NCATS).
Sampled rows, rich in hits. Any-hit rate of the full collection: about 6%.
DRD3 agonist: qHTS of D3 Dopamine Receptor Agonist: qHTS | D3R DiscoveRx beta-arrestin cells, luminescence, 90 min | D(3) dopamine receptor (Homo sapiens), P35462 | AID 652048, 2013 | hit rate 0.58% among 410,000 | max activation, %; in the data active = max activation above about 30%; also: 0% is about no effect
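Agonist mode: compounds and dopamine controls were applied to plated cells for 90 min at 37 degrees C after an overnight attachment at 1500 cells/well. Luminescent read-out followed 30 - 60 minutes at room temperature with DiscoveRx detection reagent.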
D1 antagonist: Antagonist of Human D 1 Dopamine Receptor: qHTS | D(1A) dopamine receptor (Homo sapiens), P21728 | HEK293 TREx D1 cells, calcium flux, dopamine EC80; active compounds read low | activity change, negative = inhibition, % at 10 µM | hit rate 3.2% among 360,000 | AID 504652, 2011; in the data active = activity change below about -30%; also: % is scaled to controls: 0 for no effect and ±100 for the full control effect
Target sequence (P21728 whole entry, looked up): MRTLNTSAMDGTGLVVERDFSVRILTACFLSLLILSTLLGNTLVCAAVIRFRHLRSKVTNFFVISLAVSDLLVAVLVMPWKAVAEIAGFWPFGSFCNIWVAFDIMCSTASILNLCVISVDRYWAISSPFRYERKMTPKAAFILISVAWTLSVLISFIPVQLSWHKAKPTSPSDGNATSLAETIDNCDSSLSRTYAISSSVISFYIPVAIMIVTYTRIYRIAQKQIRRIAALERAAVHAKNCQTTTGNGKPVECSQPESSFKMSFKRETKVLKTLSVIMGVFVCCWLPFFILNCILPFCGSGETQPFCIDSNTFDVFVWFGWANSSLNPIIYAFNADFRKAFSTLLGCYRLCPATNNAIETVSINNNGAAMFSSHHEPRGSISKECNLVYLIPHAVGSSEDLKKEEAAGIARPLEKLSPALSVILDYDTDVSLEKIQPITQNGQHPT
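Cells carrying a force-coupled, tetracycline-inducible human D1 receptor report calcium flux. Each well gets a 10 s baseline, compound with 180 s monitoring, then an EC80 dopamine stimulus with a second 180 s kinetic read.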
D1 ag: Allosteric Agonists of the Human D1 Dopamine Receptor: qHTS | D(1A) dopamine receptor (Homo sapiens), P21728 | AID 504660, 2011 | HEK293 T-REx D1 cells, calcium flux, agonist mode | activation, % at 2 µM | hit rate 1% among 360,000; in the data active = activation above about 30%; also: 0% is about no effect
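Tetracycline-induced HEK293 TREx D1 cells, force-coupled to calcium signalling, were dye-loaded with a no-wash calcium kit. Compound was pin-added after a 10 s baseline. Fluorescence was read kinetically at 1 cycle/s for 180 s, with calcium rises flagged as agonism.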
DRD3 antagonist: qHTS of D3 Dopamine Receptor Antagonist: qHTS; hit rate 2.5% among 360,000; max response, negative = inhibition, %; AID 652054, 2013; D3R cells, DiscoveRx beta-arrestin luminescence, antagonist mode; active compounds read low; in the data active = max response below about -50%; inconclusive = no clear call, values can overlap the other calls; also: % is scaled to controls: 0 for no effect and ±100 for the full control effect
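Cells expressing the human receptor were seeded at 1500 cells/well, incubated overnight at 37 degrees C in 5% CO2, then exposed to library compounds with dopamine controls for 90 minutes at 37 degrees C before luminescent detection.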
D1 PAM: Potentiators of Human D1 Dopamine Receptor: qHTS. D(1A) dopamine receptor (Homo sapiens), P21728. HEK293 TREx D1 cells, calcium flux, dopamine EC20 potentiation. potentiation, % at 10 µM. hit rate 0.036% among 360,000. AID 504651, 2011; in the data active = potentiation above about 30%; also: 0% is about no effect
Numbers without * were called inactive; ? = inconclusive; nt = no result given.

SMILES	DRD3 agonist	D1 antagonist	D1 ag	DRD3 antagonist	D1 PAM
c1ccc(CN2CCN(C(c3ccccc3)c3nnnn3Cc3ccccc3)CC2)cc1 (stereo not given)	-10	17	0	0	-9
NC(=O)CS(=O)(=O)c1nc2ccccc2n1Cc1ccccn1	0	-38*	1	-2	-3
C[C@@H]1C[C@H]2C3C[C@H](F)C4=CC(=O)C=CC4(C)[C@@]3(F)[C@@H](O)CC2(C)[C@@]1(O)C(=O)COC(=O)C(C)(C)C (stereo not given in full)	-19	nt	nt	nt	nt
O=C(NN=C1CCCC1)c1[nH]c2ccc(Br)cc2c1-c1ccccc1	-3	11	8	?	3
CC(=O)Oc1ccc2ccccc2c1C(NC(=O)C(C)C)c1cccc([N+](=O)[O-])c1 (stereo not given)	-2	21	-1	-20	-3
Cc1c(/C=C(\C#N)C(=O)Nc2cccc(Cl)c2)c2ccccc2n1Cc1ccccc1	0	6	32*	nt	-1
CC(C)Oc1cccc(C(=O)NC(=S)Nc2ccc(Cl)c(C(=O)O)c2)c1	-1	-6	0	-88*	5
COc1ccc(C(=O)Oc2cccnc2)cc1	-2	-32*	1	0	-5
O=C(Nc1ccc(NC(=O)c2ccc(Cl)c(S(=O)(=O)N3CCOCC3)c2)cc1)c1ccccc1	4	3	9	-5	-1
COc1ccc(N(CC(=O)Nc2nccs2)S(=O)(=O)c2c(C)nn(C)c2C)cc1	1	-55*	0	-16	-1
Nc1cc(S(=O)(=O)Nc2cc(Cl)ccc2Cl)ccc1N1CCCC1	2	-33*	4	-11	-10
COc1ccc(NC(=O)C2CCN(S(=O)(=O)c3ccc(C)cc3)CC2)cc1OC	-3	0	1	-3	0
CCOC(=O)N1CCC(N2CCCC(C(=O)c3cc(F)ccc3OC)C2)CC1 (stereo not given)	-19	-13	-1	-68*	-3
CCCS(=O)(=O)NC(=O)C1(C)CCN(C(=O)c2c(F)cccc2F)C1 (stereo not given)	-9	nt	nt	-4	nt
CSc1ccc(CNC(=O)c2cc3c(=O)n(Cc4ccco4)ccc3nc2C)cc1	7	6	13	nt	-6
CCC1(CC)C(=O)C2=C3C1[C@H](C(=O)OC)C=C(C(=O)OC)C[C@H]3n1c(=O)n(-c3ccccc3)c(=O)n1[C@H]2C (stereo not given in full)	7	nt	nt	41	nt
COc1ccccc1NC(=O)CN(c1ccc(C)cc1)S(=O)(=O)c1c(C)n[nH]c1C	-8	-54*	4	0	-8
Clc1cccc(CNc2ccn3nc(-c4ccccc4Cl)cc3n2)c1	-9	nt	nt	0	nt
CCc1ccc(NS(=O)(=O)c2ccc3c(c2)oc(=O)n3C)cc1	1	-34*	21	12	-13
CCc1ccc(/C=C2/SC(N3CCOCC3)=NC2=O)cc1	10	3	0	4	-2
O=C(CCN=C1NS(=O)(=O)c2ccccc21)OCC(=O)c1ccc(F)cc1	-3	-13	4	-1	-6
O=C(CN1C(=O)S/C(=C/C=C/c2ccccc2)C1=O)Nc1ccc(C(=O)O)cc1	16	-16	5	4	-5
O=C(NC1CC2CCC(C1)N2Cc1ccccc1)c1cccc(F)c1 (stereo not given)	-4	-50*	3	-117*	-8
COc1ccc(S(=O)(=O)N2CCCCC2c2cc(C(=O)Nc3ccc(F)c(Cl)c3)no2)cc1 (stereo not given)	-9	nt	nt	-2	nt
Cc1ccc2c(c1)C(Cc1ccccc1F)C(=O)N2 (stereo not given)	10	-46*	2	nt	-2
SMILES	DRD3 agonist	D1 antagonist	D1 ag	DRD3 antagonist	D1 PAM
COc1ccc(CCNC(=O)c2cc3cc(Cl)ccc3nc2N)cc1OC	51*	nt	nt	-7	nt
O=C(CCCNC(=O)c1ccc(Cl)cc1)Nc1ccccc1F	-1	-4	0	11	-2
O=Cc1c(NCc2cccc(F)c2)c2ccccc2[nH]c1=O	2	-24	4	0	-1
CC1=C(c2ccc(C)c(C)c2)S(=O)(=O)N=C1N1CCC(C(=O)NC(C)c2ccccc2)CC1 (stereo not given)	4	-75*	2	nt	-6
CCN1CCN(c2ccc(NC(=O)CCc3c(C)nc4c(-c5ccc(F)cc5)c(C)nn4c3C)cc2)CC1	-1	-79*	6	-18	-14
COc1cccc(-n2ccnc2SCC(=O)Nc2c(C)cc(C)cc2C)c1	-14	1	4	nt	-2
CCOc1cccc(C(=O)Nc2cccc(-c3nnc(-c4ccc(C)cc4)o3)c2)c1	6	21	-3	-25	0
COc1ccc(CNC(=O)CCc2c(C)nn(-c3ccc(N4CCCCC4)nn3)c2C)cc1	-5	-2	0	nt	-4
Cc1ccc(S(=O)(=O)CC(CN2CCCCC2)N2CCCCC2)cc1 (stereo not given)	-14	5	7	-68*	-10
CNC(=S)NNC(=O)COc1cccc(C)c1C	-5	3	0	-62*	6
CN1CCS/C1=C/C=C1/SC(=S)N(Cc2ccccc2)C1=O	-5	-1	55*	?	-12
COc1ccc2c(=O)c(Oc3ccc(C(=O)O)cc3)c(C(F)(F)F)oc2c1	0	-30*	3	4	-7
Nc1c2c(nc3ccccc13)CCC2	-10	-43*	-1	-26	-9
COc1ccc(CC2(CO)CCN(S(=O)(=O)c3c(C)nn(C)c3Cl)CC2)cc1	1	-14	13	1	-7
COC(=O)C1=CC(C(=O)c2cccs2)=NN(c2ccc(OC)cc2)C1C(=O)OC (stereo not given)	-8	-13	21	-56*	-1
Cc1ccnc2c1ccc1cccnc12	-29	-1	1	-95*	-3
CCOc1ccccc1NC(=O)CN(c1ccc(OC)cc1OC)S(=O)(=O)c1ccccc1[N+](=O)[O-]	0	-44*	5	-1	-7
CCc1ccc(Sc2cc(C(=O)NC(C)CC)c3ccccc3n2)cc1 (stereo not given)	15	-27	1	nt	-1
Nc1ccc(NC(=O)c2cccc(C(=O)Nc3ccc(N)cc3Cl)c2)c(Cl)c1	-3	-10	1	-6	-1
Cc1cccnc1C(NC(=O)C1CCN(Cc2cn(C)c3ccccc23)CC1)c1ccc(Cl)cc1 (stereo not given)	-23	nt	nt	-65*	nt
CCc1ccc(OCC(O)CN2CCCC2)cc1 (stereo not given)	-5	17	1	14	-2
Cc1cccc(NC(=O)[C@@H](CC(C)C)NC(=O)[C@@H]2Cc3ccccc3CN2)c1	-16	0	5	-23	-3
Cc1ccc(C(=O)/C=C/c2cn(CC(O)CN3CCOCC3)c3ccccc23)cc1 (stereo not given)	3	17	2	-1	-11
Cc1ccc(NC(=O)Cc2cccs2)cc1Cl	3	-12	-1	19	1
